# Screens deposited in PubChem BioAssay by National Center for Advancing Translational Sciences (NCATS).
# HCV inh – HCV inhibition; Huh7.5.1 HCVcc-Cre infection, luciferase reporter, 44 h; Potency, µM (doses to about 41.8 µM), for inactives: at the top dose activity change, negative = inhibition, actives largely listed as inhibitors; hit rate 3.4% among 340,000; AID 651820; also: potency is read from the fitted curve at half-maximal effect
#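 Infectious HCV cell culture screen: compound-treated cells (1,000/well, pre-plated 4 h) are infected with HCVcc-Cre at roughly 0.5 moi and grown 44 h. Infection is quantified by luciferase signal after 15 min substrate incubation at room temperature.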
# Lassa entry inh – Lassa virus entry inhibition; Lassa virus pseudotype entry inhibition, cell reporter; Potency, µM (series often up to 37.9 µM), for inactives: at the highest dose activity change, negative = inhibition, hits mostly inhibitors; hit rate 1.2% among 300,000; AID 540256; calls by dose curve; tested in HEK293 cells; also: potency is read from the fitted curve at half-maximal effect; nearly all actives have a fitted effect of over 50% in size
# HCMV antiviral – inhibitors of human cytomegalovirus; activity change, negative = inhibition, % at 57.5 µM; AID 1259415; hit rate 4.5% among 410,000; HFF cells, HCMV-luciferase reporter, 72 h; active compounds read low; in the data active = activity change below about -60%; inconclusive = no clear call, values can overlap the other calls; inactive = above about -39%
#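 Cell-based, HFFs, 1000 cells/well, 16 h 37C; cpds in DMSO + HCMV-luc, MOI 1 PFU/cell; 72 h 37C; OneGlo luminescence after 5 min RT; norm. to buffer vs Salinomycin 10uM.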
# MARV entry inh – blocks Marburg virus binding to or entry into cells; Marburg virus pseudotyped entry inhibition, cell reporter; Potency, µM (doses to about 37.8 µM), for inactives: at the top dose activity change, negative = inhibition, most hits filed as inhibitors; hit rate 1.8% among 300,000; AID 540276; calls by dose curve; tested in HEK293 cells; also: potency is read from the fitted curve at half-maximal effect
# FMDV antiviral – foot and mouth disease virus antiviral activity; hit rate 1.2% among 410,000; FMDV antiviral cell-based qHTS; Potency, µM (top dose mostly 57.9 µM), for inactives: at the highest dose activity change, negative = inhibition, actives largely listed as inhibitors; calls by dose curve; tested in HEK293T cells; also: read-out not given here; potency is read from the fitted curve at half-maximal effect; nearly all actives have a fitted effect of over 45% in size
# Giardia FBPA inh – Giardia lamblia aldolase inhibition; Potency, µM (titrated, usually from 59.6 µM), without a hit: at the highest dose activity, negative = inhibition, most hits filed as inhibitors; purified Giardia FBPA; hit rate 0.71% among 290,000; A8B2U2; AID 2451; also: potency is read from the fitted curve at half-maximal effect; nearly all actives have a fitted effect of over 55% in size
# Target sequence (A8B2U2 whole entry, looked up): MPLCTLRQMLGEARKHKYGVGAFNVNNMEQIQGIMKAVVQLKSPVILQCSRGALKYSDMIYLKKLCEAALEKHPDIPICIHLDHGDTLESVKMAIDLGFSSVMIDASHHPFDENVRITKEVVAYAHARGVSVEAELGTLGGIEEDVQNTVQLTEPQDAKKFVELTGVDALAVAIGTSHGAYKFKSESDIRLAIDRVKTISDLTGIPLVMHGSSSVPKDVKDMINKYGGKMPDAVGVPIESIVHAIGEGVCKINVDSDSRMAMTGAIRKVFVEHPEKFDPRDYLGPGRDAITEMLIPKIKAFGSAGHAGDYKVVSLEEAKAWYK
#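 Giardia FBPA (40 nM reagent) was preincubated 10 min at RT with compound (up to 57.5 uM final), then substrate plus GAPDH/TPI/NAD/arsenate coupling system with diaphorase/resazurin was added; resorufin fluorescence (525/598 nm) was read after 20 min.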
# An asterisk follows results filed as active; ? = inconclusive; nt = no result shown; + = active, no number; ! = a repeat was not active; [ ] = dose if it differs, or a comment. Most compounds without a hit are left out; they make up all but 8.3% or so of the library. Unless noted, calls follow the shape of the dose curve; as a rule, active = well fitted curve in the direction sought with a large enough effect; inconclusive = small, poorly fitted or top-dose-only effect, or another doubt; inactive = no such curve, though single readings can be large; an effect the other way counts as inactive or inconclusive. % is scaled to controls: 0 for no effect and ±100 for the full control effect.
SMILES,HCV inh,Lassa entry inh,HCMV antiviral,MARV entry inh,FMDV antiviral,Giardia FBPA inh
Cc1ccc(S(=O)(=O)N2CCOC2CNC(=O)C(=O)NCCCN2CCOCC2)cc1 (stereo not drawn),-1%,nt,-61*,nt,-21%,nt
CCCN(Cc1cc2cc(C)ccc2[nH]c1=O)C(=O)c1cccc(Cl)c1,nt,?,-9,10%[46.1 µM],-30%,nt
C=C1CCC[C@]2(C)C[C@H]3OC(=O)C(CN4CCCCC4CO)[C@H]3CC12 (stereo partly drawn),-17%,-25%,-92*,11µM*,?,-11%
O=[N+]([O-])c1ccc(Cl)c(/C=N/n2c(-c3ccncc3)n[nH]c2=S)c1,14%,2%,-67*,18%[46.1 µM],-6%,-13%
Cc1c(CCOC(=O)c2ccc([N+](=O)[O-])cc2)sc[n+]1CC(=O)c1ccccc1,-18%,-1%[46.1 µM],7,-12%[46.1 µM],-2%,7%
NOCc1ccccc1,nt,nt,nt,nt,nt,-20%
COC(=O)C1C(=O)C(C(=O)/C=C/c2ccco2)C(=O)CC1(C)C (stereo not drawn),nt,nt,nt,nt,-13%,-19%
COc1ccccc1C(=O)Nc1nnc(SCC(=O)NC2CCCC2)s1,?,?,nt,11µM*,0%,nt
Cc1ccc(S(=O)(=O)N(Cc2ccccc2)c2ccccc2C(=O)Nc2ccccc2C(=O)NCc2ccco2)cc1,8%,-3%,?,16µM*,13%,-1%
CN1CCN(Cc2c(C(=O)N/N=C/c3cccc(Br)c3)nnn2-c2nonc2N)CC1,9%,nt,-60*,nt,-17%,-6%
C[C@@H]1CCC(=O)N(CC[C@H](Oc2ccccc2)c2ccccc2)CC1,-19%,nt,-64*,nt,8%,6%
NC(=O)C1CCN(C2=C(NS(=O)(=O)c3ccccc3)C(=O)c3ccccc3C2=O)CC1,-1%,?,0,?,?,?
Cc1cc(O)cc(C)c1NS(=O)(=O)c1ccc2ccccc2c1,-28%,nt,-83*,nt,-1%,3%
COc1ccc2oc(C(=O)Nc3nnc(C)s3)c(C)c2c1,-7%,7.1µM*,28,?,?,nt
O=C(c1ccc(-c2cc3ccccc3oc2=O)cc1)N1CCN(c2ccc(Cl)cc2[N+](=O)[O-])CC1,10µM*,-4%,?,3%,0%,7%
O=C(OCC(=O)c1c[nH]c2ccccc12)c1ccc([N+](=O)[O-])s1,?,-10%[46.1 µM],14,2%,-1%,-16%
CCc1cc(SC#N)cc(CC)c1NC(=O)CCl,?,?,-74*,-18%,25µM*,?
CCOc1c(Cl)cc(CNc2ccc(N3CCCC3)cc2)cc1OC,-7%,?,-65*,?,-16%,?
CC(=O)Nc1ccc(S(=O)(=O)NCc2cccnc2)cc1,36%,?,-6,-3%,-13%,0%
COc1ccc(N2CC3=C(C2=O)C(c2ccc(Br)cc2)NC(=O)N3C)cc1 (stereo not drawn),nt,?,-99*,-35%[46.1 µM],-30%,nt
CC1Oc2cc3oc4c(O)c5c(cc4c(=O)c3c(O)c2C1(C)C)C=CC(C)(C)O5 (stereo not drawn),5µM*,nt,nt,nt,-6%,nt
O=C(Nc1cc(C(F)(F)F)ccc1F)C1CCCCC1,23%,20%,-106*,?,-9%,-16%
COc1ccc(-c2cccc3c2C2CC3CCN2C(=O)OCc2ccccc2)cc1 (stereo not drawn),7.9µM*,nt,-20,nt,-28%,nt
CCCSc1nnc(NC(=O)Nc2ccc(F)cc2)s1,?,?,-104*,?,-25%,3%
CC(=O)c1c(C)[nH]c(C(=O)OCc2ccc(F)cc2Cl)c1C,?,-16%,-68*,?,-22%,0%
SMILES,HCV inh,Lassa entry inh,HCMV antiviral,MARV entry inh,FMDV antiviral,Giardia FBPA inh
CCOc1ccc(-n2c(=O)c3c4c(sc3n(CC(=O)NC(C)CC)c2=O)CCCC4)cc1 (stereo not drawn),nt,-15%[46.1 µM],-6,-1%[46.1 µM],6%,nt
Cc1cc(C)n(Cc2cccc(C(=O)NCC3Cc4cccc(-c5ncccn5)c4O3)c2)n1 (stereo not drawn),nt,nt,nt,nt,-8%,nt
CCC(=O)c1ccc(OCC(=O)Nc2cc(S(=O)(=O)N3CCCCC3)ccc2OC)cc1,11µM*,nt,-5,nt,-43%,nt
COc1ccc(N=Cc2c(O)n(Cc3ccccc3)c(=S)[nH]c2=O)c(OC)c1,-29%,14%,-7,6%,39%,-3%
O=C(Cc1ccccc1)NN=Cc1ccccc1,0%,12%[46.1 µM],-1,2%,19%,nt
O=C1CN=C(c2cccc(Br)c2)c2cc(Br)ccc2N1,-28%,?,-24,7.9µM*,-30%,-8%
Cc1ccc(-n2c(SCC(N)=O)nc3c(c2=O)C2(CCCC2)Cc2ccccc2-3)cc1,-29%,?,?,?,22µM*,18%
O=S1(=O)N(CCN2CC=C(c3c[nH]c4cc(F)ccc34)CC2)c2cccc3c2N1CCC3,?,?,-80*,?,0%,-13%
CS(=O)(=O)c1ccc(C2=C(c3ccccc3)C(=O)OC2)cc1,7.1µM*,nt,3,nt,-20%,4%
CCC1CCCCN1CCCNC(=O)c1ccc2c(c1)N(Cc1ccccc1)C(=O)c1ccccc1S2(=O)=O (stereo not drawn),nt,-22%[46.1 µM],?,?,4%,nt
CCOC(=O)CC1N=NN=N1,nt,nt,nt,19%[46.1 µM],nt,nt
COCCn1nnnc1CN(Cc1cc2cc(OC)c(OC)cc2[nH]c1=O)C1CCCC1,-2%,-9%,-20,3%,-10%,-12%
COc1ccc(C2=N[C@H](c3ccccc3)CO2)cc1,nt,nt,nt,nt,nt,0%[89.2 µM]
CCC(C)c1ccc(S(=O)(=O)N2CCN(C(C)C(=O)NC3CCCC3)CC2)cc1 (stereo not drawn),?,2.8µM*,?,-21%,-7%,nt
CCCCC/C=C\C/C=C\C/C=C\C/C=C\CCCC(=O)N[C@H](C)CO,nt,nt,nt,nt,nt,-1%
COc1ccccc1N1CCN(C(=O)c2cnn(C(C)(C)C)c2C2CCN(C(=O)OC(C)(C)C)CC2)CC1,nt,?,26,nt,-22%,nt
CC(=Nc1ccccc1O)c1sc2ccccc2c1O,?,nt,37,nt,9%,-12%
COc1ccc(CCNC(=O)c2cc(S(=O)(=O)N3CCC4(CC3)OCCO4)ccc2F)cc1OC,11µM*,?,-29,?,-30%,4%
CCCSc1nnc(NC(=O)Nc2ccc(C)cc2)s1,-4%,8%[46.1 µM],?,?,2%,0%
O=C(NCCN1CCC(n2c(=O)[nH]c3ccccc32)CC1)c1ccc(C(F)(F)F)cc1C(F)(F)F,nt,nt,?,nt,20µM*,nt
COc1ccc(C2=C3C(=O)OCC3Cc3ncn(Cc4ccccc4)c32)cc1 (stereo not drawn),5%,nt,-76*,nt,-16%,nt
CCSc1nnc(-c2ccc(Cl)cc2Cl)o1,13%,?,27,-5%,0%,2%
COc1ccccc1-n1ccnc1SCC(=O)NC1CCCC1,?,nt,63,5%[46.1 µM],-7%,0%
N#Cc1ccc(CSc2nnc(-c3ccccn3)n2-c2ccccc2)cc1,-1%,?,0,?,-10%,6%
